mIDH1 inhibitor: human IDH1 R132H inhibition; O75874; IDH1-R132H enzyme, NADPH consumption, diaphorase/resazurin fluorescence; Potency, µM (doses to about 76.6 µM), for inactives: top-dose activity change, negative = inhibition, hits mostly inhibitors; 390,000 tested, 0.093% active; AID 602179; note: nearly all actives have a fitted effect of over 65% in size
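IDH1-R132H (0.5 ug/mL dispensed) in pH 7.5 Tris buffer was preincubated 30 min with compound, then given a substrate mix of 0.016 mM NADPH and 2 mM alpha-KG for 80 min at room temperature; remaining NADPH was read by diaphorase/resazurin fluorescence.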
TrxR1 inh: inhibitors of rat thioredoxin reductase 1; O89049; 390,000 tested, 1% active; recombinant rTrxR1, NADPH fluorescence consumption, selenite substrate; Potency, µM (doses to about 114 µM), for inactives: at the highest dose activity change, negative = inhibition, hits mostly inhibitors; note: nearly all actives have a fitted effect of over 65% in size
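Rat TrxR1 (90 nM in the dispensed reagent) was pre-reduced with 400 uM NADPH for 5 min at room temperature, then incubated with compound for 15 min. After 400 uM selenite was added, NADPH fluorescence (Ex 340/Em 450 nm) was followed for 8 min.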
PLK1 PBD block: blocks phosphopeptide binding to human PLK1 polo-box domain; P53350; Plk1 PBD binding of FITC phosphopeptide, fluorescence polarization; Potency, µM, inactives show max response, negative = inhibition, actives largely listed as inhibitors; 360,000 tested, 2.8% active; AID 720504; note: series mostly up to about 57 µM; nearly all actives have a fitted effect of over 65% in size
Target sequence (P53350 whole entry, looked up, the tested form may be a part): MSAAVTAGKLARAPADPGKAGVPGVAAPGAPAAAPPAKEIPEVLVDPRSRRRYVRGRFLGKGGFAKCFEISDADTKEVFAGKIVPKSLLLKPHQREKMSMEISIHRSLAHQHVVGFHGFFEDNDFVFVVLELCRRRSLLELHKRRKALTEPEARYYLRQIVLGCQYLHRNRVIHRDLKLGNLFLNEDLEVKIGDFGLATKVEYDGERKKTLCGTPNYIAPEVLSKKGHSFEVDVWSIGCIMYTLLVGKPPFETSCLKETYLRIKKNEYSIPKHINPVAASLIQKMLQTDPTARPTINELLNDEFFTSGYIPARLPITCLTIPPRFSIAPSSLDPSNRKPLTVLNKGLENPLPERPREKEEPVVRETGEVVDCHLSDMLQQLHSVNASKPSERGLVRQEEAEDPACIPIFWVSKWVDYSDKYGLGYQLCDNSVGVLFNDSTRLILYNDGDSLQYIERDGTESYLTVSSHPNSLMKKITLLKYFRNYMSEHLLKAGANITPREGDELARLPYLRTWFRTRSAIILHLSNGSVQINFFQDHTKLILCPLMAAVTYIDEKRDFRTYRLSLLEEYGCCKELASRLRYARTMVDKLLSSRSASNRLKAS
Sfp inh: Sfp phosphopantetheinyl transferase inhibition. Potency, µM, for inactives: largest response in the series, negative = inhibition, actives largely listed as inhibitors. Biochemical Sfp PPTase activity, qHTS. Q9F4F7. 310,000 tested, 3.5% active;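 note: the enzyme is Sfp with the accession as filed and its product quenches rhodamine fluorescence; 0% = enzyme reaction without inhibitor and -100% = no enzyme wells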
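With Hepes-Na pH 7.6 buffer containing 10 mM MgCl2, Sfp (15 nM) modified BHQ-2-YbbR (12.5 uM) using rhodamine-CoA (5 uM). Two reads 30 minutes apart at 525/598 nm yielded each well's rate.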
VDR inhibitor: vitamin D3 receptor (human) inhibition. VDR-SRC2-3 peptide fluorescence polarization, 2 h. Potency, µM, inactives show max response, negative = inhibition, most hits filed as inhibitors. 400,000 tested, 0.93% active
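Fluorescence polarization assay of small-molecule disruption of VDR binding to coregulator peptide SRC2-3. Compounds and controls pin-transferred, then read after 2 h incubation at ambient room temperature.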
TrxR1 substrate: rat thioredoxin reductase 1 substrate activity | O89049 | purified TrxR1 substrate turnover, NADPH consumption readout | Potency, µM (series often up to 114 µM), inactives show top-dose activity change, negative = substrate turnover | 390,000 tested, 0.01% active; note: nearly all actives have a fitted effect of over 50% in size
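Rat TrxR1, dispensed at 90 nM, was prereduced with 400 uM NADPH (final) for 5 min at ~22 deg C, then incubated with compound 15 min before 400 uM selenite. A first-read NADPH fluorescence drop versus no-compound background flagged substrates.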
Starred values were filed as active, the others as inactive; [ ] = remark or other dose. The list is not random: actives were taken first. Their share in the collection is about 5.2%. Calls come from the whole dose curve; as a rule, active = well fitted curve in the direction sought with a large enough effect; inconclusive = small, poorly fitted or top-dose-only effect, or another doubt; inactive = no such curve, though single readings can be large; an effect the other way counts as inactive or inconclusive. Unless noted, % is set by controls: 0 for no effect and ±100 for the full control effect; potency is the fitted concentration of half-maximal effect.

Screening CCOC(=O)C1=C(C)N(c2ccc(C)cc2)C(=O)/C1=C\c1cccs1 returned mIDH1 inhibitor -2%, TrxR1 inh 16%, PLK1 PBD block 2%, Sfp inh -16%, VDR inhibitor -15% and TrxR1 substrate 2%.
C/C(=N\NC(=S)Nc1ccc(F)cc1)C1CC1 was read as mIDH1 inhibitor 0%, TrxR1 inh -18%, PLK1 PBD block -11%, Sfp inh 45µM*, VDR inhibitor 12% and TrxR1 substrate -7%.
`CCc1ccc(C2CC(c3ccc(C)cc3)n3nc(N)nc3N2)cc1` (configuration not stated) gave mIDH1 inhibitor -2%, TrxR1 inh 12%, PLK1 PBD block 24µM*, VDR inhibitor inconclusive and TrxR1 substrate 4%[57.1 µM].
Screening CC(C)CN(Cc1cc(=O)oc2cc(-c3ccccc3)c(O)cc12)CC(C)C returned mIDH1 inhibitor -2%, TrxR1 inh 23%, PLK1 PBD block 30µM*, Sfp inh 11%, VDR inhibitor -24% and TrxR1 substrate -3%.
`Cc1sc2nc(CSc3cccc(C(F)(F)F)c3)[nH]c(=O)c2c1C` gave mIDH1 inhibitor 4%, TrxR1 inh 6%, PLK1 PBD block -1%, Sfp inh -5%, VDR inhibitor -16% and TrxR1 substrate -2%.
`Cc1[nH]c(=O)[nH]c(=O)c1S(=O)(=O)N1CCC(C(=O)NC(C)c2ccccc2)CC1` (configuration not stated) gave mIDH1 inhibitor 7%, TrxR1 inh -1%[57.1 µM], PLK1 PBD block 34µM*, Sfp inh 2%, VDR inhibitor -17% and TrxR1 substrate -5%.
For CCN1CCN(CCOCCOc2ccccc2-c2ccccc2)CC1 the results were Sfp inh 50µM*.
Cc1nn(C)cc1-c1n[nH]c(=S)n1-c1ccc(Cl)cc1 was read as mIDH1 inhibitor -2%, TrxR1 inh -23%, PLK1 PBD block -11%, Sfp inh inconclusive, VDR inhibitor -20% and TrxR1 substrate -2%.
`NC(CSC1(c2cccc3ccccc23)c2ccccc2-c2ccccc21)C(=O)O` (configuration not stated) gave mIDH1 inhibitor 1%, TrxR1 inh -32%[11.4 µM], PLK1 PBD block -18%, VDR inhibitor inconclusive and TrxR1 substrate 7%[11.4 µM].
Screening CCN=C(N/N=C/c1ccc([N+](=O)[O-])cc1)SC returned mIDH1 inhibitor 7%, TrxR1 inh -12%, PLK1 PBD block inconclusive, Sfp inh 79µM*, VDR inhibitor -19% and TrxR1 substrate -12%.
Screening CCN1CCN(C(=S)c2ccc(Br)cc2)CC1 returned mIDH1 inhibitor 0%, TrxR1 inh 4%, PLK1 PBD block 8.4µM*, Sfp inh 14µM*, VDR inhibitor inconclusive and TrxR1 substrate 1%.
`Cc1ccnc2c([N+](=O)[O-])cccc12` gave TrxR1 inh -19% and TrxR1 substrate -5%[0.0914 µM].
Screening O=C(CCCn1c(=O)c2sccc2n(Cc2ccc(F)cc2Cl)c1=O)NCc1ccc2c(c1)OCO2 returned mIDH1 inhibitor -3%, TrxR1 inh 13%, VDR inhibitor 7% and TrxR1 substrate 3%.
`Cc1ccc(S(=O)(=O)N2CCOCC2)cc1NC(=O)CN1CCN(c2ccc(O)cc2)CC1` gave mIDH1 inhibitor 5%, TrxR1 inh 10%, PLK1 PBD block 3%, Sfp inh 40µM*, VDR inhibitor -14% and TrxR1 substrate 8%.
For COc1ccc([C@@H]2CC=C(C(=O)O)[C@H](c3cccc(Cl)c3)N2S(=O)(=O)c2ccccc2C)cc1 the results were mIDH1 inhibitor -10%, TrxR1 inh 11%[57.1 µM], PLK1 PBD block -17%, VDR inhibitor -14% and TrxR1 substrate 4%.
O=C1/C(=C/c2ccccn2)SC(=S)N1NS(=O)(=O)c1ccccc1 was read as mIDH1 inhibitor -3%, TrxR1 inh -6%[57.1 µM], PLK1 PBD block -16%, Sfp inh -1%, VDR inhibitor -25% and TrxR1 substrate -13%.
`CN(CC(=O)Nc1cccc(F)c1)C(=O)/C=C/c1ccc2ccccc2n1` gave mIDH1 inhibitor -2%, TrxR1 inh -4%, PLK1 PBD block 3%, Sfp inh 17%, VDR inhibitor 4% and TrxR1 substrate -1%.
`CC1=NN(Cc2ccccc2)C(=O)/C1=C\c1ccc(N(C)C)cc1` gave mIDH1 inhibitor 0%, TrxR1 inh -13%, PLK1 PBD block -2%, Sfp inh 5%, VDR inhibitor 1% and TrxR1 substrate -12%.
Screening Cc1nc([N+](=O)[O-])c(N2CCOCC2)n1Cc1ccccc1 returned mIDH1 inhibitor -2%, TrxR1 inh 7%, PLK1 PBD block 3%, Sfp inh -5%, VDR inhibitor -13% and TrxR1 substrate -8%.
Screening COc1cccc(-n2cc(C(=O)OCc3ccc(F)c(F)c3)c3ccccc3c2=O)c1 returned mIDH1 inhibitor -2%, TrxR1 inh 9%[57.1 µM], VDR inhibitor -1% and TrxR1 substrate 1%[57.1 µM].
Screening Cc1cc(=O)n2cccc(O)c2n1 returned mIDH1 inhibitor 0%, TrxR1 inh 13%[57.1 µM], PLK1 PBD block inconclusive, Sfp inh 56µM*, VDR inhibitor 6% and TrxR1 substrate 35%[57.1 µM].
For O=C(O)c1ccccc1NS(=O)(=O)c1ccc(NN=Cc2ccccc2F)c([N+](=O)[O-])c1 the results were mIDH1 inhibitor 25%, TrxR1 inh -13%, PLK1 PBD block 24µM*, VDR inhibitor inconclusive and TrxR1 substrate -10%.
For Cc1ccc(C(=O)CSC2=C(C#N)C(c3ccco3)C3=C(CCCC3=O)N2)cc1 (configuration not stated) the results were mIDH1 inhibitor 2%, TrxR1 inh inconclusive, PLK1 PBD block -18%, Sfp inh -23%, VDR inhibitor -29% and TrxR1 substrate 1%.
Screening O=C(Nc1cc(S(=O)(=O)N2CCOCC2)ccc1N1CCOCC1)c1ccc(Cl)nc1 returned mIDH1 inhibitor -1%, TrxR1 inh 18%, PLK1 PBD block 30µM*, Sfp inh 25%, VDR inhibitor -23% and TrxR1 substrate 1%.
Screening Cc1ccc(CCN2CC(C(=O)NCCCN3CCCCCC3)CC2=O)cc1 (configuration not stated) returned mIDH1 inhibitor 0%, TrxR1 inh -25%, PLK1 PBD block -9%, Sfp inh -9%, VDR inhibitor -5% and TrxR1 substrate -6%.
Screening CCOc1cc(/C=N/NC(N)=O)ccc1OCC(=O)Nc1ccc(C)c(C)c1 returned mIDH1 inhibitor -21%, TrxR1 inh -3%[57.1 µM], PLK1 PBD block 5%, Sfp inh -22%, VDR inhibitor -3% and TrxR1 substrate 1%[57.1 µM].
For CCN(C(=O)COC(=O)c1n[nH]c2ccccc12)c1ccccc1 the results were mIDH1 inhibitor 3%, TrxR1 inh 37%, PLK1 PBD block -9%, VDR inhibitor -19% and TrxR1 substrate 9%.
For O=C(CSc1nnc(NC(=O)C2CC(=O)N(c3ccc(F)cc3)C2)s1)NCc1ccco1 (configuration not stated) the results were mIDH1 inhibitor -4%, TrxR1 inh 32µM*, PLK1 PBD block inconclusive, Sfp inh -22%, VDR inhibitor 79µM* and TrxR1 substrate 7%.

Screening results deposited in PubChem by National Center for Advancing Translational Sciences (NCATS).
